# Experiments:
# Details in all cases: Compound concentration 20.0 uM
# [1] = biological target: Tyrosine-protein kinase ABL1 (Homo sapiens) (UniProt P00519)
# [2] = biological target: Bromodomain-containing protein 4 (Homo sapiens) (UniProt O60885)
# [3] = biological target: Cyclin-dependent kinase 2 (Homo sapiens) (UniProt P24941)
# [4] = biological target: Casein kinase I isoform delta (Homo sapiens) (UniProt P48730)
# [5] = biological target: Glycogen synthase kinase-3 beta (Homo sapiens) (UniProt P49841)
# Glycogen synthase kinase-3 beta (Homo sapiens), sequence (P49841 whole entry, looked up): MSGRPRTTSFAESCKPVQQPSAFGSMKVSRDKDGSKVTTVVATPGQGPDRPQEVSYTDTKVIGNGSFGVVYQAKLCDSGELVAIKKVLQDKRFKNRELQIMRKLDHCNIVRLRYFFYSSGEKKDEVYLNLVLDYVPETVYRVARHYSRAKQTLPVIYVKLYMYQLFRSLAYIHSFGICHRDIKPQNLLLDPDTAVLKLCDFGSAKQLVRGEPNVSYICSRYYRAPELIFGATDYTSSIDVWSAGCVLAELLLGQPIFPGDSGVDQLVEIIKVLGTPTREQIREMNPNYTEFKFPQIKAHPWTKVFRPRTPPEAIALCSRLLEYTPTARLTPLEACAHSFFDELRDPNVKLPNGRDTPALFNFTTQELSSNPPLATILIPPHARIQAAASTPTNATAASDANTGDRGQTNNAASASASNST
# [6] = biological target: Mitogen-activated protein kinase 1 (Homo sapiens) (UniProt P28482)
# Mitogen-activated protein kinase 1 (Homo sapiens), sequence (P28482 whole entry): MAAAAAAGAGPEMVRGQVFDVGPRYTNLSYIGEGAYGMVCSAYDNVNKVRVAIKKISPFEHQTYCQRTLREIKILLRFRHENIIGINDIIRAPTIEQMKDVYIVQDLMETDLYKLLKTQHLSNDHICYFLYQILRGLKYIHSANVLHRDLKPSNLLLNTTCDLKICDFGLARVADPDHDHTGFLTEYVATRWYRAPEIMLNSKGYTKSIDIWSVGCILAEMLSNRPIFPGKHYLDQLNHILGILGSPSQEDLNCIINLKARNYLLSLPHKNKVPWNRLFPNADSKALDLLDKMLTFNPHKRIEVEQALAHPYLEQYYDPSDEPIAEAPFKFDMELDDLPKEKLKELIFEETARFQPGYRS
# [7] = biological target: T1, Aurora kinase A (Homo sapiens) (UniProt O14965)
# T1 sequence (whole entry): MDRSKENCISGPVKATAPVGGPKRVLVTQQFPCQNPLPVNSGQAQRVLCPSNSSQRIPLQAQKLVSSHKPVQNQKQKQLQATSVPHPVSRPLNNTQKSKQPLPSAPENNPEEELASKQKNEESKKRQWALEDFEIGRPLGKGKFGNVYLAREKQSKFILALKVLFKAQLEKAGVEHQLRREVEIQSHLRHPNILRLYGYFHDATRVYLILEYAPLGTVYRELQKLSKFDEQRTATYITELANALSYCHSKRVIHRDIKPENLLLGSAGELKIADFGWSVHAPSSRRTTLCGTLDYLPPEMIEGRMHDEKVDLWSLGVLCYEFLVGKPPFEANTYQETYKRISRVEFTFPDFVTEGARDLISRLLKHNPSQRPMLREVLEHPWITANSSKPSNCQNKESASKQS
# [8] = biological target: T2, Transcription intermediary factor 1-alpha (Homo sapiens) (UniProt O15164)
# T2 sequence (whole entry): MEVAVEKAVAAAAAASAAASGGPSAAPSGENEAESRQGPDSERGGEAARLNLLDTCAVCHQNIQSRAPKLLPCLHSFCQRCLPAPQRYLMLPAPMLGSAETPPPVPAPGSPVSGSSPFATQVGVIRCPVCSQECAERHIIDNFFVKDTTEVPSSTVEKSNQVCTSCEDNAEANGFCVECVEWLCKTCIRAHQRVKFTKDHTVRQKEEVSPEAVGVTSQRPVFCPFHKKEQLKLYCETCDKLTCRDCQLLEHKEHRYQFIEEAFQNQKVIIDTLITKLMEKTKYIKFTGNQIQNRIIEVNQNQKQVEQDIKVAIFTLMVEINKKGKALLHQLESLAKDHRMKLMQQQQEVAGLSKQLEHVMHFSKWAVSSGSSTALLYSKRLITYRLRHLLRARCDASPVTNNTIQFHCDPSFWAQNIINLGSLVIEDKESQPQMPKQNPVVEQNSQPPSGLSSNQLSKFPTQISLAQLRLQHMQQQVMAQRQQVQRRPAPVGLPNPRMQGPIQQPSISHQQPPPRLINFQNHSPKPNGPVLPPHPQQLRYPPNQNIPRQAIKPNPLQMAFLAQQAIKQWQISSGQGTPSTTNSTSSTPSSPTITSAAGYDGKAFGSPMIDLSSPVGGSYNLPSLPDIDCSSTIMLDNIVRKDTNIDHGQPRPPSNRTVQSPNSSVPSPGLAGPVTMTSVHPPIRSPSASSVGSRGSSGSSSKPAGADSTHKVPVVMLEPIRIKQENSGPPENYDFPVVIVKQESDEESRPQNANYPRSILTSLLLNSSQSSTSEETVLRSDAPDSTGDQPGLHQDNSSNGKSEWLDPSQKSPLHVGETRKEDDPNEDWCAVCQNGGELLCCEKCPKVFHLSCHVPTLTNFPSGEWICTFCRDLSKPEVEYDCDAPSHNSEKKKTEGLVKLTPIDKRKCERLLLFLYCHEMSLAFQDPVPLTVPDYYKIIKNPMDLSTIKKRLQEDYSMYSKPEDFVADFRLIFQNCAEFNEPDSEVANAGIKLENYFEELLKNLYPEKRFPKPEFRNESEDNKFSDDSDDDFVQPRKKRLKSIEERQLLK
# Tyrosine-protein kinase ABL1 (Homo sapiens), sequence (P00519 whole entry): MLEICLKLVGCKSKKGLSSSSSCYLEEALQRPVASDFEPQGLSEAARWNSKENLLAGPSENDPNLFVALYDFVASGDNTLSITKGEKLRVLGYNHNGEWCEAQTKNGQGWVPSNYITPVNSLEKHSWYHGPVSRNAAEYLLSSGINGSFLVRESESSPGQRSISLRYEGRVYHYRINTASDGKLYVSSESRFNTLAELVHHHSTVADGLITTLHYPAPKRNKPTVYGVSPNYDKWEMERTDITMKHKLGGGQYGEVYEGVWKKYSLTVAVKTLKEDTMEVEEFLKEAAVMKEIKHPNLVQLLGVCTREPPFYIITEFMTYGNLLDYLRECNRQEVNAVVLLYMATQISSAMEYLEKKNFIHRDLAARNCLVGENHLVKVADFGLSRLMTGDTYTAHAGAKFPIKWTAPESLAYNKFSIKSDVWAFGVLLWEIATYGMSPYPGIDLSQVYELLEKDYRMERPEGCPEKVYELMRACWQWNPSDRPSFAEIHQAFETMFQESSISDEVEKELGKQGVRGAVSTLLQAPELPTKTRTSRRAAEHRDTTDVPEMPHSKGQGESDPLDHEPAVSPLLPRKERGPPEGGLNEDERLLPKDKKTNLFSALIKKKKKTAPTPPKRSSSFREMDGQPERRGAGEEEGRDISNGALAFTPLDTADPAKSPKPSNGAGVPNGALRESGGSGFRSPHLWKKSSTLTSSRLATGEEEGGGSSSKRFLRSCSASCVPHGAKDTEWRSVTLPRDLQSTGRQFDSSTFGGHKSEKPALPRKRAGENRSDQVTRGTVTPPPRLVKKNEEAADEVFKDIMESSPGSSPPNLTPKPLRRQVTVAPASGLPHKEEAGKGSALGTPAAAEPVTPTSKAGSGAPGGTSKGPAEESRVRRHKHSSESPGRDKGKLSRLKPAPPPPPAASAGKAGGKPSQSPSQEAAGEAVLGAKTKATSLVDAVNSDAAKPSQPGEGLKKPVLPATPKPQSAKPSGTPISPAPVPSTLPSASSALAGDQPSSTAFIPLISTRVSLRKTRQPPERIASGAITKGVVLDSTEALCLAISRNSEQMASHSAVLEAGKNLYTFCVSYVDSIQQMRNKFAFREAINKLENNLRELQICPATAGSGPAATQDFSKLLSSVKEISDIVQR
# Casein kinase I isoform delta (Homo sapiens), sequence (P48730 whole entry, looked up, canonical isoform): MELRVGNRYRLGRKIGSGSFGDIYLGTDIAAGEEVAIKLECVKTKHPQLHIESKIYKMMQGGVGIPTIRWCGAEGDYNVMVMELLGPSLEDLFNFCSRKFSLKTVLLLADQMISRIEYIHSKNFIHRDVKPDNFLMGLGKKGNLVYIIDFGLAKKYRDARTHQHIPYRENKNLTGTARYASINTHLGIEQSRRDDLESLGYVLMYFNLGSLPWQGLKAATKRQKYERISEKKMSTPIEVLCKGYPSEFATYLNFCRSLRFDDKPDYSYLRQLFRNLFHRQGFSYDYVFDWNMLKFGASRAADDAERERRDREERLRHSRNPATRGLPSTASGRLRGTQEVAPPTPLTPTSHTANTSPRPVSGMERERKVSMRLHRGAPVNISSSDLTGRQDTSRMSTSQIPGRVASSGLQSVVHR
compound,measurement,setting,value
N#Cc1ccc(N2N=C3c4ccc(C(=O)O)cc4CC[C@@H]3[C@@H]2C2CCCC2)cc1Cl,ΔTm,[1],-2.47 °C
same,ΔTm,[2],0 °C
same,ΔTm,[3],-2.04 °C
same,ΔTm,[4],-4.9 °C
same,ΔTm,[5],0 °C
same,ΔTm,[6],-9.49 °C
same,ΔTm,[7],0.42 °C
same,ΔTm,[8],1.43 °C
COc1cc(O)c2c(c1)/C=C\C[C@H](O)[C@H](O)C(=O)/C=C\C[C@H](C)OC2=O,ΔTm,[1],6.88 °C
same,ΔTm,[2],-0.9 °C
same,ΔTm,[3],0 °C
same,ΔTm,[4],0.3 °C
same,ΔTm,[5],0 °C
same,ΔTm,[6],0 °C
same,ΔTm,[7],0 °C
same,ΔTm,[8],-0.14 °C
COc1cc(C)[nH]c(=O)c1CNC(=O)c1c(C)n([C@H](C)C2CCOCC2)c2ccccc12,ΔTm,[1],0.28 °C
same,ΔTm,[2],-1.94 °C
same,ΔTm,[3],0.11 °C
same,ΔTm,[4],0.07 °C
same,ΔTm,[5],-0.59 °C
same,ΔTm,[6],-0.18 °C
same,ΔTm,[7],-0.23 °C
same,ΔTm,[8],-0.56 °C
Nc1cc2c3c(c1)C(c1ccccc1)=N[C@@H](NC(=O)c1cccnc1)C(=O)N3CC2,ΔTm,[1],0.6 °C
same,ΔTm,[2],-0.29 °C
same,ΔTm,[3],0.3 °C
same,ΔTm,[4],-0.17 °C
same,ΔTm,[5],-0.38 °C
same,ΔTm,[6],0.37 °C
same,ΔTm,[7],-2.21 °C
same,ΔTm,[8],-0.79 °C
C=Cc1cc(C(=O)Nc2ccc(C(=N)N)cc2)c(-c2ccc(C(=O)NCC3CC3)nc2C(=O)O)cc1OC,ΔTm,[1],0.26 °C
same,ΔTm,[2],-1.29 °C
same,ΔTm,[3],0.57 °C
same,ΔTm,[4],0.02 °C
same,ΔTm,[5],-0.41 °C
same,ΔTm,[6],0.21 °C
same,ΔTm,[7],-1.17 °C
same,ΔTm,[8],0.42 °C
CC(=O)Nc1ccc(OC[C@](C)(O)C(=O)Nc2ccc([N+](=O)[O-])c(C(F)(F)F)c2)cc1,ΔTm,[1],0.78 °C
same,ΔTm,[2],-0.77 °C
same,ΔTm,[3],0.35 °C
same,ΔTm,[4],0.23 °C
same,ΔTm,[5],0.71 °C
same,ΔTm,[6],-0.26 °C
same,ΔTm,[7],-0.03 °C
same,ΔTm,[8],0.02 °C
O=C1C(P(=O)(O)O)CCCN1O (configuration not stated),ΔTm,[1],0.38 °C
same,ΔTm,[2],-1.37 °C
same,ΔTm,[3],0.09 °C
same,ΔTm,[4],-0.23 °C
same,ΔTm,[5],-1.56 °C
same,ΔTm,[6],0.01 °C
same,ΔTm,[7],-2.37 °C
same,ΔTm,[8],-0.05 °C
C[C@]12CC[C@@H]3c4ccc(O)cc4C[C@@H](CCCCCCCCC[S+]([O-])CCCC(F)(F)C(F)(F)F)[C@H]3[C@@H]1CC[C@@H]2O (some centres not stated),ΔTm,[1],-4.09 °C
same,ΔTm,[2],-2.93 °C
same,ΔTm,[3],0 °C
same,ΔTm,[4],-4.77 °C
same,ΔTm,[5],0.72 °C
same,ΔTm,[6],-12 °C
same,ΔTm,[7],-0.16 °C
O=[N+]([O-])c1cc(O)c(O)c([N+](=O)[O-])c1,ΔTm,[1],0.3 °C
same,ΔTm,[2],2.94 °C
same,ΔTm,[3],1.19 °C
same,ΔTm,[4],-0.22 °C
same,ΔTm,[5],-0.11 °C
same,ΔTm,[6],0.24 °C
same,ΔTm,[7],0.17 °C
same,ΔTm,[8],3.59 °C
CN(C)NC(=O)CCC(=O)O,ΔTm,[1],0.19 °C
same,ΔTm,[2],-2.43 °C
same,ΔTm,[3],-0.11 °C
same,ΔTm,[4],-0.1 °C
same,ΔTm,[5],-0.76 °C
same,ΔTm,[6],0.1 °C
same,ΔTm,[7],-2.27 °C
same,ΔTm,[8],-0.24 °C
CN1[C@@H]2CC[C@H]1C[C@@H](OC(c1ccc(F)cc1)c1ccc(F)cc1)C2,ΔTm,[1],0.58 °C
same,ΔTm,[2],-2.87 °C
same,ΔTm,[3],0.08 °C
same,ΔTm,[4],-0.16 °C
same,ΔTm,[5],-0.54 °C
same,ΔTm,[6],0.11 °C
same,ΔTm,[7],-2.6 °C
same,ΔTm,[8],-0.2 °C

# — ChEMBL document CHEMBL5724796, “Tm Shift (DSF) assay results for EUbOPEN Chemogenomics Library” (2024)
